Test results as given in PubChem BioAssay (Tox21).
Several values for one entry are separate records, joined by “and”; a condition that tells them apart may be missing. Equal values may be shown once. Records with an inconclusive call do not appear. Activity calls are given as the source filed them. Unless noted, the call rests on the fitted dose curve; in most records, active means well fitted curve in the direction sought with a large enough effect in the repeat runs; inconclusive means weak or mixed curves; inactive means no such curve, though single readings can be large; an effect the other way counts as inactive or inconclusive.

How the values were obtained:
[1] = qHTS assay for small molecule agonists of the p53 signaling pathway (AID 651631; calls by dose curve; further: nearly all actives have a fitted effect of over 15% in size; further: potency means the concentration at half of the fitted maximal effect)
Method in brief: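 Testing took place in human colorectal HCT-116 cells with stable p53RE-driven beta-lactamase. After 16 h of compound exposure at 37 °C, a FRET substrate was added and fluorescence recorded 2 h later.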

[2] = qHTS assay for small molecules that induce genotoxicity in human embryonic kidney cells expressing luciferase-tagged ATAD5 (AID 651632); further: nearly all actives have a fitted effect of over 15% in size
Method in brief: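 Increased luciferase signal from ATAD5-tagged reporter cells indicates DNA-damage-driven ATAD5 induction. HEK293T cells are treated for 16 hr at 37C before detection with Amplite.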

[3] = qHTS assay for small molecule agonists of the p53 signaling pathway - cell viability (AID 651633; calls by dose curve; further: nearly all actives have a fitted effect of over 30% in size)
Method in brief: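 Viability counter-read: CellTiter-Glo luminescence (30 min, room temperature) in the same p53RE-bla plates. These plates had been exposed to compounds for 16 h at 37 C.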

[4] = qHTS assay for small molecules that induce genotoxicity in human embryonic kidney cells expressing luciferase-tagged ATAD5 - cell viability (AID 651634; calls by dose curve; further: nearly all actives have a fitted effect of over 25% in size)
Method in brief: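 Cytotoxicity counterscreen in HEK293T cells bearing an ATAD5-luciferase reporter: live-cell protease activity measured by CellTiter-Fluor fluorescence after 15.5 hr compound exposure.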

[5] = qHTS assay for small molecule disruptors of the mitochondrial membrane potential - cell viability (AID 720634; calls by dose curve;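 further: human HepG2 liver cancer cells; nearly all actives have a fitted effect of over 20% in size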)
Method in brief: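 After overnight attachment at 37 C, HepG2 cells received compound or DMSO vehicle for 1 hr. Viability is then taken from ATP-driven luminescence following a 30 min room-temperature CellTiter-Glo step.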

[6] = qHTS assay for small molecule disruptors of the mitochondrial membrane potential (AID 720635)
Method in brief: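 Mitochondrial membrane potential tracked with Mito-MPS dye, red aggregates (ex 540/em 590 nm) against green monomers (ex 490/em 535 nm). Compound treatment 1 hr at 37C, dye 30 min in HepG2.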

[7] = qHTS assay to test for compound auto fluorescence at 535 nm (green) in HepG2 cells (AID 720675)
[8] = qHTS assay to test for compound auto fluorescence at 460 nm (blue) in HEK293 cells (AID 720678)
Method in brief: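 Auto fluorescence in the blue band was quantified as triamterene equivalency. HEK293 cells were seeded at 2,000/well, dosed after a 4-5 hr attachment, and kept overnight at 37C before the 405/460 nm reading.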

[9] = qHTS assay to test for compound auto fluorescence at 590 nm (red) in HEK293 cells (AID 720679)
Method in brief: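 Autofluorescence equivalency to Rose Bengal sodium, 540/590nm, in HEK293 cells exposed overnight to 23 nL compound per well.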

[10] = qHTS assay to test for compound auto fluorescence at 460 nm (blue) in HEK293 cell free culture (AID 720681)
Method in brief: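 Blue fluorescence (Ex 405/Em 460 nm, triamterene-equivalent) was read immediately after pin transfer of compound or DMSO into medium (DMEM, 10% FBS) without cells.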

[11] = qHTS assay to test for compound auto fluorescence at 535 nm (green) in HEK293 cell free culture (AID 720682)
Method in brief: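 DMEM + 10% FBS, cell-free; cpd or DMSO pinned in; Ex485/Em535 read; output as fluorescein-equivalent signal.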

[12] = qHTS assay to test for compound auto fluorescence at 590 nm (red) in HEK293 cell free culture (AID 720683)
Method in brief: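 Red-channel autofluorescence of compounds in culture medium (DMEM, 10% FBS), no cells, measured at 540/590 nm. Rose Bengal sodium is the reference fluorophore for equivalence.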

[13] = qHTS assay to test for compound auto fluorescence at 590 nm (red) in HepG2 cell free culture (AID 720684)
Method in brief: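 Plate contents were MEM with 10% FBS plus test compound or DMSO, no cells. Fluorescence was recorded with 540 nm excitation and 590 nm emission.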

[14] = qHTS assay to test for compound auto fluorescence at 460 nm (blue) in HepG2 cell free culture (AID 720685)
Method in brief: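 Compound (23 nL) or DMSO pinned into cell-free MEM with 10% FBS; blue fluorescence read at 405/460 nm excitation/emission, expressed as auto-fluorescence equivalency to triamterene.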

[15] = qHTS assay to test for compound auto fluorescence at 535 nm (green) in HepG2 cell free culture (AID 720686)
[16] = qHTS assay to test for compound auto fluorescence at 460 nm (blue) in HepG2 cells (AID 720687)
Method in brief: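 Blue-channel autofluorescence (Ex/Em 405/460 nm, triamterene-equivalent) was measured after 1 hr compound exposure at 37 C, 5% CO2. Cells were HepG2, plated overnight at 37 C in MEM plus 10% FBS.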

[17] = target: Glucocorticoid receptor (Homo sapiens) (UniProt P04150); test: qHTS assay to identify small molecule agonists of the glucocorticoid receptor (GR) signaling pathway (AID 720691; active means well fitted activation curve with a large enough effect in the signal ratio in the repeat runs, not every such curve was filed as active; the % refers to the signal ratio); conditions: GR-bla HeLa, beta-lactamase reporter ratio, 18 h; activation: at 62.4 µM (top of the series) unless noted
Method in brief: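 Agonist mode in a HeLa line carrying a GRE-controlled beta-lactamase reporter. Compounds act for 18 h at 37 C before a 2 h room-temperature FRET substrate step and fluorescence reading.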

[18] = target: Glucocorticoid receptor (Homo sapiens) (UniProt P04150); test: qHTS assay to identify small molecule antagonists of the glucocorticoid receptor (GR) signaling pathway (AID 720692; active means well fitted inhibition curve with a large enough effect in the signal ratio in the repeat runs, not every such curve was filed as active; the % refers to the signal ratio)
Method in brief: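 Cells plated, rested 4 h at 37 C/5% CO2; compounds in DMSO pin-transferred; dexamethasone added to 5 nM final; 18 h at 37 C; B/G FRET substrate added, 2 h room temperature; fluorescence measured.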

[19] = qHTS assay to test for compound auto fluorescence at 590 nm (red) in HepG2 cells (AID 720674)
Method in brief: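 Red autofluorescence (Ex/Em 540/590 nm, Rose Bengal sodium equivalents) was measured in HepG2 cells, 2,000 per well in MEM plus 10% FBS, plated overnight at 37 C. Readings were taken 1 hr after adding 23 nL compound or DMSO, at 37 C and 5% CO2.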

[20] = qHTS assay to test for compound auto fluorescence at 535 nm (green) in HEK293 cells (AID 720680)
On the % scale 0 is the no-effect control and ±100 the full control effect.

Sequence of Glucocorticoid receptor (Homo sapiens) (P04150 whole entry, looked up): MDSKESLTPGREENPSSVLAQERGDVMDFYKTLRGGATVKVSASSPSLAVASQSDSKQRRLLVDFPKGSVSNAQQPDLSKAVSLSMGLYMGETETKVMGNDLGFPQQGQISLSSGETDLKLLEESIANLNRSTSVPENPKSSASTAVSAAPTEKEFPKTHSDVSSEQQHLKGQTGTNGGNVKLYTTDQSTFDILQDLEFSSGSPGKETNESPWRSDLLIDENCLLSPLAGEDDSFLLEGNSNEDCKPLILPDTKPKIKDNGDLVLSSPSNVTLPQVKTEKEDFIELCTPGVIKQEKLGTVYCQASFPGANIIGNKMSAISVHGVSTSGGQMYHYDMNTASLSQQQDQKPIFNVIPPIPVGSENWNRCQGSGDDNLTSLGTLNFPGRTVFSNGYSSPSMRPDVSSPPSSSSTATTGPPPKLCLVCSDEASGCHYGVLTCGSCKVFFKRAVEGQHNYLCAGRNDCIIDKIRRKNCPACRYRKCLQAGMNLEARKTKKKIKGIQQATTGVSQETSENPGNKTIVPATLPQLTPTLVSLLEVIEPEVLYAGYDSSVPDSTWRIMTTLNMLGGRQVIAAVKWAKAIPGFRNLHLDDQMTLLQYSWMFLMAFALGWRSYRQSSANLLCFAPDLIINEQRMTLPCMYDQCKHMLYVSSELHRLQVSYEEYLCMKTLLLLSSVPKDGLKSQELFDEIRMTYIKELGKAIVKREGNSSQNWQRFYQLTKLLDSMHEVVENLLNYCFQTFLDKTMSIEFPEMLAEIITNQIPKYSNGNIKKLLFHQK

C[N+](C)(C)CCOC(=O)CCC(=O)OCC[N+](C)(C)C
inactive: Potency [1] | Potency [2] | Potency [3] | Potency [4] | Potency [5] | Potency [6] | Potency [7] | outcome [8] | Potency [9] | outcome [10] | outcome [11] | Potency [12] | Potency [13] | outcome [14] | Potency [15] | outcome [16] | Potency [17]

O=C1c2ccccc2S(=O)(=O)N1CCCCN1CCN(c2ncccn2)CC1
inactive: Potency [1] | Potency [2] | Potency [3] | Potency [4] | Potency [5] | Potency [6] | Potency [9] | outcome [10] | outcome [11] | Potency [12] | Potency [13] | outcome [14] | Potency [15] | outcome [16] | Potency [17] | Potency [18]

O=C(OCCCCCCOC(=O)c1ccccc1)c1ccccc1
inactive: Potency [1] | Potency [2] | Potency [3] | Potency [4] | Potency [5] | Potency [6] | Potency [19] | Potency [7] | outcome [8] | Potency [9] | outcome [10] | outcome [11] | Potency [12] | Potency [13] | outcome [14] | Potency [15] | outcome [16] | Potency [18]

COc1ccc(C)cc1[N+](=O)[O-]
inactive: Potency [1] | Potency [2] | Potency [3] | Potency [4] | Potency [5] | Potency [19] | Potency [7] | outcome [8] | Potency [9] | outcome [20] | outcome [10] | outcome [11] | Potency [12] | Potency [13] | outcome [14] | Potency [15] | outcome [16] | Potency [17] | Potency [18]

CNC(=O)CN(CCN(CCN(CC(=O)[O-])CC(=O)NC)CC(=O)[O-])CC(=O)[O-].O.[Gd+3]
inactive: Potency [1] | Potency [2] | Potency [3] | Potency [4] | Potency [5] | Potency [19] | Potency [7] | outcome [8] | Potency [9] | outcome [20] | outcome [10] | outcome [11] | Potency [12] | Potency [13] | outcome [14] | Potency [15] | outcome [16] | Potency [17] | Potency [18]

Cc1cc(C(=O)O)ccc1[N+](=O)[O-]
inactive: Potency [1] | Potency [2] | Potency [3] | Potency [4] | Potency [5] | Potency [6] | Potency [19] | Potency [7] | Potency [9] | outcome [20] | outcome [10] | outcome [11] | Potency [12] | Potency [13] | outcome [14] | Potency [15] | outcome [16]

O=C(O)c1ccccc1Cl
inactive: Potency [1] | Potency [2] | Potency [3] | Potency [4] | Potency [5] | Potency [19] | Potency [7] | outcome [8] | Potency [9] | outcome [20] | outcome [10] | outcome [11] | Potency [12] | Potency [13] | outcome [14] | Potency [15] | outcome [16]

COC(C)(C)CCO
inactive: Potency [1] | Potency [2] | Potency [3] | Potency [4] | Potency [5] | Potency [6] | Potency [19] | Potency [7] | outcome [8] | Potency [9] | outcome [20] | outcome [10] | outcome [11] | Potency [12] | Potency [13] | Potency [15] | outcome [16] | Potency [17] | Potency [18]

CCCCC/C=C\C/C=C\CCCCCCCC(=O)NC(C)c1ccccc1 (stereo not drawn)
inactive: Potency [1] | Potency [2] | Potency [3] | Potency [4] | Potency [5] | Potency [6] | Potency [19] | outcome [8] | Potency [9] | outcome [20] | outcome [10] | outcome [11] | Potency [12] | Potency [13] | Potency [15] | outcome [16] | Potency [17]

N=c1ccn2c(n1)O[C@H]1[C@H](O)[C@@H](CO)O[C@H]12
active: Potency [1] 1.5 µM and 1.72 µM
inactive: Potency [2] | Potency [3] | Potency [4] | Potency [5] | Potency [6] | Potency [19] | Potency [7] | outcome [8] | Potency [9] | outcome [20] | outcome [10] | outcome [11] | Potency [12] | Potency [13] | outcome [14] | Potency [15] | outcome [16] | Potency [17] | Potency [18]

C/C(=C(\CCOP(=O)(O)O)SC(=O)c1ccccc1)N(C=O)Cc1cnc(C)nc1N
inactive: Potency [1] | Potency [2] | Potency [3] | Potency [4] | Potency [5] | Potency [6] | fluorescence, relative to Rose Bengal [19] -0.226% [at 18.6 µM] | fluorescence, % of fluorescein control [7] -0.0371% [at 18.6 µM] | fluorescence, % of triamterene [8] -0.0569% [at 18.6 µM] | fluorescence, % of fluorescent control [9] 0.166% [at 18.6 µM] | fluorescence, % of fluorescein [20] -0.205% [at 18.6 µM] | fluorescence, % of fluorescent control [10] -0.0157% [at 18.6 µM] | fluorescence, % of fluorescent control [12] -0.0062% [at 18.6 µM] | fluorescence, % of Rose Bengal [13] 0.0762% [at 18.6 µM] | fluorescence, % of fluorescent control [14] -0.035% [at 18.6 µM] | fluorescence, % of fluorescein control [15] -0.0244% [at 18.6 µM] | fluorescence, % of fluorescent control [16] -0.293% [at 18.6 µM] | Potency [18]

c1ccc(-c2ccccn2)nc1
inactive: Potency [1] | Potency [2] | Potency [3] | Potency [4] | Potency [5] | Potency [6] | Potency [7] | outcome [8] | Potency [9] | outcome [10] | outcome [11] | Potency [12] | Potency [13] | outcome [14] | Potency [15] | outcome [16] | Potency [17]

NCC(=O)CCC(=O)O
inactive: Potency [1] | Potency [2] | Potency [3] | Potency [4] | Potency [5] | Potency [19] | Potency [7] | outcome [8] | Potency [9] | outcome [20] | outcome [10] | outcome [11] | Potency [12] | Potency [13] | outcome [14] | Potency [15] | outcome [16] | Potency [17] | Potency [18]
